Experimental data as given in PubChem BioAssay (NCI).
Compounds without any hit were thinned out: in the full panel of roughly 79,000, 15% have a hit. Values without a mark were called inactive. Active and inactive are the calls of the source. No stated cut-off is given here; in the data, active means growth inhibition above about 70%; inactive means the rest.

Legend:
[1] = NCI Yeast Anticancer Drug Screen. Data for the rad50 strain (AID 155);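 further: 0% = growth of vehicle-only cultures of the same strain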; settings: S. cerevisiae rad50 strain growth inhibition; at 50.0 µM; active compounds read high
Outline: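 Cells are treated with compound, grown, and their growth is then scored against vehicle-only cultures of the same repair-deficient yeast strain.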

[2] = NCI Yeast Anticancer Drug Screen. Data for the mec2-1 strain (AID 157); settings: S. cerevisiae mec2-1 strain, at 50.0 µM, active compounds read high
Outline: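 Cells of the genetically defined mec2-1 yeast strain are incubated with test compound. Inhibition of growth is calculated against vehicle-treated controls.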

[3] = NCI Yeast Anticancer Drug Screen. Data for the sgs1 mgt1 strain (AID 161);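 further: 0% = growth of cultures given vehicle only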; settings: S. cerevisiae sgs1 mgt1 strain, at 50.0 µM, active compounds read high
Outline: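 Mutant yeast exposed to compound; growth scored against vehicle-only wells.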

[4] = NCI Yeast Anticancer Drug Screen. Data for the cln2 rad14 strain (AID 165);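 further: 0% = growth equal to vehicle treated cultures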; settings: S. cerevisiae cln2 rad14 strain, at 50.0 µM, active compounds read high
Outline: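 The screen exposed genetically defined yeast (cln2 rad14) to test compounds and scored growth inhibition relative to vehicle-treated controls.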

[5] = NCI Yeast Anticancer Drug Screen. Data for the bub3 strain (AID 167); settings: S. cerevisiae bub3 mutant strain, at 50.0 µM, active compounds read high
Outline: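 Part of a panel of yeast mutants defective in DNA damage repair or cell cycle regulation. Each strain is grown with compound, and inhibition is calculated relative to solvent-treated cultures.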

[6] = NCI Yeast Anticancer Drug Screen. Data for the mlh1 rad18 strain (AID 175); settings: S. cerevisiae mlh1 rad18 strain growth inhibition; at 50.0 µM; active compounds read high
Outline: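 Compound-treated yeast growth, normalised to vehicle controls. Strain bears defined DNA repair mutations.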

SMILES	growth inhibition [1]	growth inhibition [2]	growth inhibition [3]	growth inhibition [4]	growth inhibition [5]	growth inhibition [6]
CC1=CC(C(O)C(C)C)C(C)(Cc2ccc(C)cn2)NC1c1ccccc1 (configuration not stated)	50.6%	-6.3%	5.45%	15.2%	-2.05%	0.5%
O=C(O)c1[nH]c(=O)[nH]c(=O)c1Br	-4.3%	-22.9%	-9.75%	-40.5%	-15.7%	-17.6%
N/N=C1\CC(=O)NC(=O)N1	-2.15%	-11.1%	1.9%	1.8%	3.05%	0.05%
Cc1cccc(NC(=O)c2cccc([N+](=O)[O-])c2O)c1C	3.1%	9.05%	14.2%	11.8%	-2.7%	-87%
C=C(C)CS(=O)(=O)Cc1ccccc1	14.6%	-10.1%	-1.8%	-40.9%	-4.55%	7.6%
CC(=O)OCC(OC(C)=O)C(OC(C)=O)C(OC(C)=O)C(O)CO (configuration not stated)	-0.55%	18.8%	15.4%	-6%	24.6%	-4.45%
O=C(c1ccccc1)c1oc(CO)cc(=O)c1O	-1%	-12%	-4.35%	-48.1%	-3.9%	-16.1%
O=C(O)c1ccccc1C(=O)CCC(=O)c1ccccc1C(=O)O	-43.5%	-6.75%	14.3%	-8.95%	-0.05%	1.25%
COc1ccc(NC(=O)NCc2cccc(Cl)c2)cc1	2.6%	35.4%	32%	-8.4%	-9.15%	44.1%
O=C(CN1CCCc2ccccc21)c1ccccc1	6.75%	6.7%	4.55%	10.3%	19%	10.4%
O=S(=O)(c1ccc(NC(=S)N2CCOCC2)cc1)N1CCCCC1	-3.45%	1.1%	-10.1%	1.6%	-5.95%	8.65%
CCCCCCCCC(Br)C(Br)CCCCCCCC(=O)N(CCCC)CCCC (configuration not stated)	36.9%	10.6%	2.05%	-5.45%	13.8%	8.3%
[Cl][Pt+2][Cl].[NH-]C1CCC1.[NH2-]	3.25%	-3.5%	-3.85%	18.4%	-16.1%	-66.6%
Cc1cccc(C(=O)O)c1N	9.7%	-5.25%	-10.6%	9.95%	-33.6%	13.4%
O=C1c2ccccc2-c2ccc(-c3ccc4c5c(cccc35)C(=O)c3ccccc3-4)c3cccc1c23	-21.9%	-27.6%	-7.9%	-0.85%	-31.3%	-34.2%
COC(=O)C1(CC(=O)/C=C/c2ccccc2)NC(=S)NC(=O)C1C#N (configuration not stated)	15.7%	-3.65%	-8.4%	10.1%	-19.9%	9.9%
CCOc1ccc(NC(=S)NC=C(C#N)C#N)cc1	-17.8%	-12.6%	-9.55%	-4.9%	7.75%	-5.75%
CCC1C(C)C=CN1c1nc(N)nc(NS(=O)(=O)c2cc(C)c(Cl)cc2S)n1 (configuration not stated)	-18.2%	2.5%	17.7%	-1.9%	4.3%	12.2%
CCOC(=O)C(C)(C)/C=C\C(Cl)=C(Cl)Cl	4.1%	4.2%	8.75%	4.25%	19.2%	-34.5%
C=C1C(=O)OC2(C)CCC1CC1OC1(C)CC/C=C(\C)CCC2OC(C)=O (configuration not stated)	-3.95%	-6.55%	17.4%	8.25%	-3%	7.85%
COc1ccc(OC(=O)Nc2cccc(Cl)c2)cc1	8.4%	39.1%	29.8%	-11.3%	31.4%	55.6%

SMILES	growth inhibition [1]	growth inhibition [2]	growth inhibition [3]	growth inhibition [4]	growth inhibition [5]	growth inhibition [6]
O=c1c2cccnc2ncn1CCN1CCCC1	5.25%	-11.6%	-3.5%	8.4%	-1.8%	21.1%
Cc1cc(N)c(NC2OC(CO)C(O)C2O)cc1C (configuration not stated)	-25.1%	0.8%	4.75%	-43.1%	41.1%	19.7%
COC(=O)Nc1cn2nc(C)sc2n1	-17.4%	11.4%	-10.1%	-16.1%	2.6%	-6.95%
CCCCCC(CN(C)C)C(O)CCc1ccc(Cl)c(Cl)c1 (configuration not stated)	98.5% (active)	79.2% (active)	98% (active)	98.5% (active)	80.5% (active)	98.6% (active)
CC(=O)NC(C)Cc1ccc(C(=O)O)cc1 (configuration not stated)	13.9%	-6.25%	-8.5%	-36.4%	-4.5%	12.6%
O=C(/C=C/c1ccc(O)cc1)c1ccc(Cl)cc1	-17.7%	-22.9%	-18.6%	-36.9%	20.4%	-16.4%
Cn1c(O)c2c(c1O)C(=Nc1ccccc1)c1ccccc1C2=O	89.2% (active)	98.5% (active)	93% (active)	94.2% (active)	98.6% (active)	97.9% (active)
Cc1c(Cl)cccc1NC(=O)C1CC(Br)C(Br)CC1C(=O)O (configuration not stated)	1.5%	6.7%	1.5%	-48.5%	9.35%	31.3%
CC(O)CCNC(=O)c1ccccc1 (configuration not stated)	-10.4%	-16.2%	-11.3%	-25.8%	-13.3%	-5%
Cc1c(C=O)cc(-c2ccccc2)n1C	-16.2%	-3.25%	-4.85%	-8.45%	-7.1%	-1.6%
CC1C=CC(O)[C@]2(CO)CC3(CCC12)OCCO3 (some centres not stated)	-13.7%	3.95%	-13.6%	17.6%	-12.7%	-16.3%
Nc1nc(N)c(NC(=O)CCCO)c(=O)[nH]1	-3.95%	-2.35%	-13.3%	6.8%	-23.8%	-53%
NS(=O)(=O)c1ccc(NC2(C(=O)O)CCCC2)cc1	-18.4%	-9.3%	-0.9%	-9.4%	-38.5%	-21.5%
NNC(=O)c1cccc2c1Oc1ccccc1S2	21.5%	-12.9%	10.9%	-63.9%	-11.9%	25.1%
C=CCCCCOCOCCOC	13.7%	17.6%	5.8%	0.5%	0.15%	-28.4%
CC(C)(O)C1CCC/C1=N/NC(N)=O (configuration not stated)	-7.5%	5%	5.2%	3.55%	-10.3%	-11.3%
COc1ccc(/C=N/NC(=O)NCCCN(C)C)cc1	3.3%	-29%	-9.9%	-5%	-23.9%	-7.65%
OC(CCl)CN1CCN(CC(O)CCl)CC1 (configuration not stated)	-3.05%	12.3%	2.55%	13.5%	-9.55%	-24.8%
CCN(CC(O)COc1ccc2c(c1)[n+]([O-])nc(N)[n+]2[O-])C(C)=O (configuration not stated)	46.5%	38%	40.3%	38.9%	31%	38.8%
COc1cc2c(c(OC)c1OC)-c1c(cc3c(c1OC)OCO3)C1OC2C(C)C1C (configuration not stated) (tested in a mixture with another compound)	-23.6%	-55%	-9%	-20.4%	-20.6%	-39.2%
CC(O)CN(CC(C)O)c1ccc2c(c1)Cc1ccccc1-2 (configuration not stated)	-13.2%	-13.3%	13.8%	-20.8%	36%	-4.6%
